About 7,900 targets were measured; listed, in parts, are those with a hit and a random draw of the rest. About 0.6% of all pairs of compound and target were hits. Values without a mark were called inactive.

From the supplement of paper PMC10849652 come the findings set out here.

Chain of UniProt Q14677 (Q14677 whole entry, looked up): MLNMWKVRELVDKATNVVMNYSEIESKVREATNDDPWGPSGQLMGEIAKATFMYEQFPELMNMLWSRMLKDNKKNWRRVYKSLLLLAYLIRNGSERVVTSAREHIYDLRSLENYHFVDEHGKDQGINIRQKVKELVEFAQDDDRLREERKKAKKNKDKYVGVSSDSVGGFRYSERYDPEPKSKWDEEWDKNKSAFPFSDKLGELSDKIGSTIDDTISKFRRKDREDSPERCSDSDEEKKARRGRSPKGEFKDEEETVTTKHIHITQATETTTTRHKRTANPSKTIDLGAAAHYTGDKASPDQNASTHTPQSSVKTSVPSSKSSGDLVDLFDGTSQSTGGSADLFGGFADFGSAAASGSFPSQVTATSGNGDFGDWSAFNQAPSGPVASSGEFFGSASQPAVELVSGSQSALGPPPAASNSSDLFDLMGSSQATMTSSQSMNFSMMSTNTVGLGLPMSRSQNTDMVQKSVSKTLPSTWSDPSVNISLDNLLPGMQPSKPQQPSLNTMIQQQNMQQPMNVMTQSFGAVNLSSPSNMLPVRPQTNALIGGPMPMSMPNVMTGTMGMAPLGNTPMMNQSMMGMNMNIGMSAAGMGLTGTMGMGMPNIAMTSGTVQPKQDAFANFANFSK
Chain of UniProt P51795 (P51795 whole entry, looked up): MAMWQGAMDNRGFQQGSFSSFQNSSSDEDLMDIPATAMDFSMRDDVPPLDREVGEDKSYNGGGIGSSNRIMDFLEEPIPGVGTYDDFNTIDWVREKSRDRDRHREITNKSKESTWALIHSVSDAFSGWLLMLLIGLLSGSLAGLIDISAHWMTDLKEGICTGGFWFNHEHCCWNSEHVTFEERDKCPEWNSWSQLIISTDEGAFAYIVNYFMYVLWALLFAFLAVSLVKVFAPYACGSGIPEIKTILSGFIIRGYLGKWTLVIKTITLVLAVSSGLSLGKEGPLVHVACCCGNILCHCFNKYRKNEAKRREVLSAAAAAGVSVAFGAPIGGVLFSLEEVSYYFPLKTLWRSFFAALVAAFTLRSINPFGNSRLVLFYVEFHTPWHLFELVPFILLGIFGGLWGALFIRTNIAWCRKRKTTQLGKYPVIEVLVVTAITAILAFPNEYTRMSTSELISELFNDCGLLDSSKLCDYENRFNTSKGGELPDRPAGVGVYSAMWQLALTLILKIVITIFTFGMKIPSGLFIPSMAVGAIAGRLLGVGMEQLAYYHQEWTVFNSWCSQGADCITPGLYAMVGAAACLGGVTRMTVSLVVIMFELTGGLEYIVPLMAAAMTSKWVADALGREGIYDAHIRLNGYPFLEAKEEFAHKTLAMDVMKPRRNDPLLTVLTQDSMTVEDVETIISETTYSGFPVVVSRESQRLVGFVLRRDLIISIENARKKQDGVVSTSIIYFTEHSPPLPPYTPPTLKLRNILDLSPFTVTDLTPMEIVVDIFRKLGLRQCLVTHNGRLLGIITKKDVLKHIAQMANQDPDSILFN
Chain of UniProt P55210 (P55210 whole entry, looked up): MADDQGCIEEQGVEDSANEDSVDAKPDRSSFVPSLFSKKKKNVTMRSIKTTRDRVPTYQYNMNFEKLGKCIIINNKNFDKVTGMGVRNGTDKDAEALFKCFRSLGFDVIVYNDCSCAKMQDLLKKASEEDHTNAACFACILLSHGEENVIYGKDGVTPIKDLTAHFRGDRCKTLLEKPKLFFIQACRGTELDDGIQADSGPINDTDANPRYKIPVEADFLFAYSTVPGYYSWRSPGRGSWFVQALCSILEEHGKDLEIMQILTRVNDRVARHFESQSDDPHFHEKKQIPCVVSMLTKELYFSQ
Chain of UniProt A8MTT3 (A8MTT3 whole entry, looked up): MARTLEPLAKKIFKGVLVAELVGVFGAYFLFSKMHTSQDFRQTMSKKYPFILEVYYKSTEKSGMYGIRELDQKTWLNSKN
Chain of UniProt O95628 (O95628 whole entry, looked up): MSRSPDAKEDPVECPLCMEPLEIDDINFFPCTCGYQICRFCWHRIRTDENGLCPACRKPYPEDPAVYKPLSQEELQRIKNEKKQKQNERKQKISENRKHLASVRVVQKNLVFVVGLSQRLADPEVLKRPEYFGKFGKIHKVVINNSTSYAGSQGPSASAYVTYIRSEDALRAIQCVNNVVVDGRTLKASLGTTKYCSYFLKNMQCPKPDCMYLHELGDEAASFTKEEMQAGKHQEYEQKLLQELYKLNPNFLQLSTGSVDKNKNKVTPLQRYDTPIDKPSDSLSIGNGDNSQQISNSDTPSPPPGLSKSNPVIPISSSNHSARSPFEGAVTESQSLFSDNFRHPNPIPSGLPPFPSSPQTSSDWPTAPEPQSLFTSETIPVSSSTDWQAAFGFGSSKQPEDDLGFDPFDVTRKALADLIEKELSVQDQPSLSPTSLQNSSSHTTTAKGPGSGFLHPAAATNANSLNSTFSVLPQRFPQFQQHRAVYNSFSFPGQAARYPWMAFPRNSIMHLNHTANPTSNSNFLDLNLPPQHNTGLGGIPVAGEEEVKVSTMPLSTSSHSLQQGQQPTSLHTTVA
Chain of UniProt O14936 (O14936 whole entry, looked up): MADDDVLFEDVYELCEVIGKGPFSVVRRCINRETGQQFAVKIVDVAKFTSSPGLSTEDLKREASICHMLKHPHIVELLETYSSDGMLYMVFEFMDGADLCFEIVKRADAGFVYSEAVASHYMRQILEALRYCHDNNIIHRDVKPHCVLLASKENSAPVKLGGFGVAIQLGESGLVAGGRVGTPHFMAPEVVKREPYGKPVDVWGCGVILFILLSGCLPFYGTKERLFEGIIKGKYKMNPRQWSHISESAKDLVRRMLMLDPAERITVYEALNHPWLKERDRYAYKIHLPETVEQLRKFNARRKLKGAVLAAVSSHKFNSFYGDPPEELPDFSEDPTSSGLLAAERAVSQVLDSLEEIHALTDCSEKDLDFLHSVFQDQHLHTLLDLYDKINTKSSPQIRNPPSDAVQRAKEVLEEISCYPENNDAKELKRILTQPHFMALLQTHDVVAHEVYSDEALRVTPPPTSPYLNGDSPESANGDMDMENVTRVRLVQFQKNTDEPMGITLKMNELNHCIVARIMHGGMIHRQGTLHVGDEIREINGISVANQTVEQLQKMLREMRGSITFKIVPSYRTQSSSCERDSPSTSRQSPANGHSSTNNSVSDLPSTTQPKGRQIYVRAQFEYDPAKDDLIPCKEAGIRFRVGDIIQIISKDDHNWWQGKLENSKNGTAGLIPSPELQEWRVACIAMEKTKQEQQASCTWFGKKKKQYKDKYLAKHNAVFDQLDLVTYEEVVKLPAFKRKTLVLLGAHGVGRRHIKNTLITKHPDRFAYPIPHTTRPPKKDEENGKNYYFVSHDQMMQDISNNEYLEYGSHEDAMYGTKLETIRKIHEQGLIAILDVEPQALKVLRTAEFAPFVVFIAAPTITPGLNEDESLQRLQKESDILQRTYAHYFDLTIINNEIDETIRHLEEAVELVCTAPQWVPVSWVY
Chain of UniProt P30281 (P30281 whole entry, looked up): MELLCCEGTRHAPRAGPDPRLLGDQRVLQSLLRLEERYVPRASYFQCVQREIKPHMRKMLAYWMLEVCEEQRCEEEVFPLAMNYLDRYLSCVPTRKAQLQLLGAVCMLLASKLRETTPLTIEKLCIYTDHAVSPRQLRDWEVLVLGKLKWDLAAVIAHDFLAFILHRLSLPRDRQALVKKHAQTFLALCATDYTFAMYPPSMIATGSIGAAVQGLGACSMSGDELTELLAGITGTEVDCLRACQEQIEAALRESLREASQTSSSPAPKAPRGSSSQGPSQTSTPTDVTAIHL
Chain of UniProt Q13286 (Q13286 whole entry, looked up): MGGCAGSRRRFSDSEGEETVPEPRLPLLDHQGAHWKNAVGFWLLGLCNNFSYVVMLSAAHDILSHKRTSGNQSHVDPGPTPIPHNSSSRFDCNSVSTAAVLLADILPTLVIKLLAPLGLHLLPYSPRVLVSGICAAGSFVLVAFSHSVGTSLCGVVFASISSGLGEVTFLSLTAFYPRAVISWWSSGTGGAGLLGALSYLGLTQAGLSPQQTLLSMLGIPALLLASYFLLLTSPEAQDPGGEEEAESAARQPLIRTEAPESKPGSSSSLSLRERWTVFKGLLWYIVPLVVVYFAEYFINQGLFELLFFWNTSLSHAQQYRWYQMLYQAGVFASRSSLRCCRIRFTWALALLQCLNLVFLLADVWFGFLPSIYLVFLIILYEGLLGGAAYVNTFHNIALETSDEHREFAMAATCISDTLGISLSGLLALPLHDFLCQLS
Chain of UniProt P33552 (P33552 whole entry, looked up): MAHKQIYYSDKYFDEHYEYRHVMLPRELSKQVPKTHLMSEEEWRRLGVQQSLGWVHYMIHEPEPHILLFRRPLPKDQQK
Chain of UniProt Q8N4S0 (Q8N4S0 whole entry, looked up): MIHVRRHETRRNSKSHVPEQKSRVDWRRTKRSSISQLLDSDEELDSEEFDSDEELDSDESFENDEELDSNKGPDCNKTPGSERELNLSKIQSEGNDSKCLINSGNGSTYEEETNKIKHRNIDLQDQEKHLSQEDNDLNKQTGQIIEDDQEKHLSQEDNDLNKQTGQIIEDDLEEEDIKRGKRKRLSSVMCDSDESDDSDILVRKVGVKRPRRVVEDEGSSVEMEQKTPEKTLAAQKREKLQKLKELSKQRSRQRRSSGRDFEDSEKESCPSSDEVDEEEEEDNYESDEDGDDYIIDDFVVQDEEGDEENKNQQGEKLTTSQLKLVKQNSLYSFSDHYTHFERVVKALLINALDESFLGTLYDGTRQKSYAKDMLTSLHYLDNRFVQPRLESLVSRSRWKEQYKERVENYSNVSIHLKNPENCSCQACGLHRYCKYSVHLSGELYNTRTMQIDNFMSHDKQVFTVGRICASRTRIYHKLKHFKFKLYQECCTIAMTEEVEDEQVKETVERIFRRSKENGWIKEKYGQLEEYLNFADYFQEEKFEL

Compound in the experiment: CN1CCN(CCOc2cc(OC3CCOCC3)c3c(Nc4c(Cl)ccc5c4OCO5)ncnc3c2)CC1 [saracatinib]
Description: log2 fold change, soluble protein after heating vs DMSO (PISA); higher = thermal stabilisation; K562 cells, 10 uM, 30 min; active = over 0.2 and 3.5 SD of the protein, either way, in both replicates (recomputed). The gist of the method: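 Soluble protein was quantified by TMTpro 16plex LC-MS/MS after channel sums were equalised. It was obtained as the supernatant after 21,000xg for 90 min from pooled aliquots of K562 cells (2×10^6 cells/mL, 10 μM compound, 30 min) heated for 3 min across 48°C-58°C and extracted in PBS with 0.5% NP-40 at 4°C. Thermal stability values are relative to control samples and come from duplicates. They are given as log2 fold changes.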
For CLN3 (UniProt Q13286), the log2 fold change was 0.046.
Consider CNOT4 isoform 9 (UniProt O95628), for which the log2 fold change is 0.077.
Turning to CEBPZOS (UniProt A8MTT3), the log2 fold change is 0.079.
To CCDC82 (UniProt Q8N4S0) belongs 0; to CCND3 (UniProt P30281), 0.03; to CKS2 (UniProt P33552), -0.044.
To CFAP47 (UniProt Q6ZTR5) belongs 0.001; to CA1 (UniProt E5RIF9), 0.272.
To CASP7 isoform 3 (UniProt P55210) belongs 0.185; to CLINT1 (UniProt Q14677), -0.003; to CLCN5 isoform 2 (UniProt P51795), -0.001.
Consider CASK (UniProt O14936), for which the log2 fold change is -0.068.
